PubChem BioAssay AID1159580 (chemical genetic matrix, 2015)
“And” between values parts separate entries of the source, which are not always exact repeats. Identical values can stand only once. The campaign covered roughly 5,500 compounds. About 2,000 (36%) were called active. Roughly 18% stayed inconclusive and do not appear here. Rule as the data show it: active = normalized growth mostly below about 0.91 (no sharp cut-off); inconclusive = no clear call, values can overlap the other calls; inactive = mostly above about 0.92. The list shows a part of the results.

Experiment: chemical genetic growth profiling, strain panel (AID 1159580);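 also: tested at 20 µM; growth read once vehicle control cultures reached saturation at 30 °C; 1 = growth at the plate median or of vehicle wells; lower values mean less growth of the strain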
Conditions: S. cerevisiae deletion strains, growth OD

Measured: normalized growth

O=C(C1CCCCC1)N1CC(=O)N2CCc3ccccc3C2C1 (stereo not drawn)
inactive: locus YAL021C, strain ccr4, hits give low values 0.999 | locus YAL026C, strain drs2, hits give low values 1 | locus YAL030W, strain snc1, hits give low values 1.01 | locus YAL040C, strain CLN3, hits give low values 1.05 | locus YBL061C, strain skt5, hits give low values 1.01 | locus YBR009C, strain hhf1, hits give low values 1.01 | locus YBR021W, strain FUR4, hits give low values 0.993 | locus YBR023C, strain chs3, hits give low values 1.02 | locus YBR171W, strain sec66, hits give low values 1.01 | locus YBR229C, strain ROT2, hits give low values 1 | locus YBR231C, strain swc5, hits give low values 0.983 | locus YBR279W, strain paf1, hits give low values 1.01 | locus YCL011C, strain gbp2, hits give low values 1.03 | locus YCL016C, strain dcc1, hits give low values 1.04 | locus YCL029C, strain bik1, hits give low values 1.01 | locus YCL061C, strain MRC1 (second series), hits give low values 1 | locus YCL061C, strain MRC1, hits give low values 1.01 | locus YCL069W, strain vba3, hits give low values 1.01 | locus YCR088W, strain abp1, hits give low values 1.01 | locus YDL005C, strain med2, hits give low values 1.01 | locus YDL035C, strain GPR1, hits give low values 1 | locus YDL040C, strain nat1, hits give low values 0.992 | locus YDL074C, strain BRE1, hits give low values 1.01 | locus YDL101C, strain DUN1, hits give low values 1.01 | locus YDL134C, strain PPH21, hits give low values 1 | locus YDL185W, strain tfp1, hits give low values 1.01 | locus YDL192W, strain arf1, hits give low values 1.01 | locus YDR001C, strain nth1, hits give low values 1 | locus YDR069C, strain doa4, hits give low values 0.978 | locus YDR101C, strain arx1, hits give low values 1.03 | locus YDR137W, strain rgp1, hits give low values 1.03 | locus YDR159W, strain sac3, hits give low values 0.976 | locus YDR162C, strain NBP2, hits give low values 1 | locus YDR195W, strain ref2 0.981 | locus YDR297W, strain sur2, hits give low values 1.01 | locus YDR318W, strain mcm21, hits give low values 1.02 | locus YDR334W, strain swr1, hits give low values 1.01 | locus YDR335W, strain msn5, hits give low values 0.999 | locus YDR363W, strain ESC2, hits give low values 1.04 | locus YDR388W, hits give low values 1.01 | locus YDR392W, strain spt3, hits give low values 0.862 | locus YDR502C, strain sam2, hits give low values 1.01 | locus YEL003W, strain gim4, hits give low values 0.995 | locus YEL037C, strain rad23, hits give low values 0.999 | locus YEL061C, strain CIN8 (second series), hits give low values 1 | locus YEL061C, strain CIN8, hits give low values 1 | locus YER002W, strain NOP16, hits give low values 1.01 | locus YER015W, strain faa2, hits give low values 1 | locus YER016W, strain bim1, hits give low values 0.989 | locus YER110C, hits give low values 1.02 | locus YER111C, strain swi4, hits give low values 1 | locus YER155C, strain BEM2 (second series), hits give low values 0.913 | locus YER155C, strain BEM2, hits give low values 1 | locus YER167W, strain BCK2, hits give low values 1 | locus YFR010W, strain ubp6, hits give low values 1.01 | locus YGL078C, strain dbp3, hits give low values 1.01 | locus YGL086W, strain mad1, hits give low values 1.01 | locus YGL167C, strain pmr1, hits give low values 1.01 | locus YGL173C, strain kem1, hits give low values 1 | locus YGL227W, strain vid30, hits give low values 1.01 | locus YGL240W, strain doc1, hits give low values 0.978 | locus YGL248W, strain PDE1, hits give low values 1.01 | locus YGL253W, strain hxk2, hits give low values 0.982 | locus YGR078C, strain PAC10, hits give low values 1 and 1.01 | locus YGR135W, strain pre9, hits give low values 0.998 | locus YGR252W, strain gcn5, hits give low values 0.953 | locus YHR013C, strain ard1, hits give low values 0.988 | locus YHR027C, strain rpn1, hits give low values 1.01 | locus YHR030C, strain SLT2, hits give low values 1 and 1.01 | locus YHR079C, strain IRE1 (second series), hits give low values 1.01 | locus YHR079C, strain IRE1, hits give low values 1.01 | locus YHR094C, strain hxt1, hits give low values 1.01 | locus YHR129C, strain ARP1, hits give low values 0.992 | locus YHR142W, strain chs7, hits give low values 1 | locus YHR200W, strain rpn10, hits give low values 1.01 | locus YIL066C, strain RNR3, hits give low values 1.01 | locus YIL073C, strain SPO22, hits give low values 1.01 | locus YIL125W, strain kgd1, hits give low values 1.01 | locus YIR030C, strain dcg1, hits give low values 1.01 | locus YJL092W, strain hpr5, hits give low values 1 | locus YJL095W, strain BCK1 (second series), hits give low values 1.01 | locus YJL095W, strain BCK1, hits give low values 0.974 and 1.03 | locus YJL115W, strain asf1, hits give low values 1.01 | locus YJL129C, strain trk1, hits give low values 0.997 | locus YJL134W, strain LCB3, hits give low values 1 | locus YJL154C, strain vps35, hits give low values 1 | locus YJL164C, strain tpk1, hits give low values 1.02 | locus YJL166W, strain qcr8, hits give low values 1.02 | locus YJL168C, strain set2, hits give low values 1.01 | locus YJL187C, strain SWE1 (second series), hits give low values 1.01 | locus YJL187C, strain SWE1, hits give low values 1.01 | locus YJR043C, strain POL32, hits give low values 1.01 | locus YJR066W, strain TOR1, hits give low values 0.939
